Potency data for 39 molecules are collected here from PubChem BioAssay (NCATS).

SMILES strings stand for the structures. Inconclusive results are not listed. A call without a number means that no potency is given here. Activity calls are given as the source filed them. Calls come from the whole dose curve; as a rule, active = well fitted inhibition curve with a large enough effect; inconclusive = small, poorly fitted or top-dose-only effect; inactive = flat fitted curve, though single readings scatter.
Potency is the fitted concentration of half-maximal effect.

The assay concerns CP250. The assay is described as follows: qHTS profiling for inhibitors of Plasmodium falciparum proliferation (AID 504749). Note: nearly all actives have a fitted effect of over 60% in size. The conditions noted are these: P. falciparum in erythrocytes, SYBR Green DNA, 72 h; series mostly up to 28.7 µM. An outline of the steps: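 Quantitative HTS: compounds pinned into medium, infected erythrocytes added (0.3% parasitemia, 2.5% hematocrit), 72 h culture at 37 C under 5% CO2. Saponin/Triton lysis with SYBR Green I, overnight RT, then fluorescence read.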
(In general: qHTS replaces the single test concentration by a dilution series.)
On to `Cc1ccc(C(C)(C)c2ccc(C)cc2)cc1`, for which the Potency entry is “inactive”.
For the molecule `N[C@H](CC(=O)O)C(=O)O`, the Potency entry is “inactive”.
For `O=C(O)COc1ccc(CCNS(=O)(=O)c2ccccc2)s1` the value was “inactive”; for `O=S(=O)(O)CCCS(=O)(=O)O`, “inactive”; for `COC(=O)c1ccccc1O`, “inactive”.
With `CC1(O)CCC(C(C)(C)O)CC1` (centres undefined) the entry was “inactive”.
For `COc1ccc(/C=C/C(=O)O)cc1` the value was “inactive”; for `CC(=O)Nc1c(I)c(C(=O)O)c(I)c(N(C)C(C)=O)c1I`, “inactive”.
Regarding `Nc1ncnc2c1ncn2[C@H]1CC[C@@H](CO)O1`, the Potency result is “inactive”.
For `COC(=O)C(CN)c1c[nH]c2ccc(OC)cc12` (centres undefined) the value was “inactive”; for `CC/C(=C(/CC)c1ccc(OP(=O)(O)O)cc1)c1ccc(OP(=O)(O)O)cc1`, “inactive”; for `CN1c2c(nc(N)[nH]c2=O)NCC1CNc1ccc(C(=O)NC(CCC(=O)O)C(=O)O)cc1` (centres undefined), “inactive”.
With `CC(C)(CO)[C@@H](O)C(=O)NCCC(=O)NCCSSCCNC(=O)CCNC(=O)[C@H](O)C(C)(C)CO` the entry was “inactive”; with `CCCC(=O)O`, “inactive”.
As for `CCSc1ccc2c(c1)N(CCCN1CCN(C)CC1)c1ccccc1S2`, the Potency entry is “inactive”.
For `CC1=CC(=C(c2ccc(N)cc2)c2ccc(N)cc2)C=CC1=N` the value was 1 µM (active); for `CC1=CC(=O)NS(=O)(=O)O1`, “inactive”.
With `CC1CCCCN1CCCOC(=O)c1ccccc1` (centres undefined) the entry was “inactive”.
As to `COC(=O)CC[C@H](N)C(=O)O`, the Potency result was “inactive”.
With `C[C@H](CCC(=O)O)[C@H]1CC[C@H]2[C@@H]3CC[C@@H]4C[C@H](O)CC[C@]4(C)[C@H]3C[C@H](O)[C@]12C`, the Potency entry is “inactive”.
For `CO` the value was “inactive”; for `C=CCN1CCCC1CNC(=O)c1cc(S(N)(=O)=O)cc(OC)c1OC` (centres undefined), “inactive”.
Take `CC/C=C\C/C=C\C/C=C\C/C=C\C/C=C\C/C=C\CCC(=O)O`: the Potency result is “inactive”.
With `COc1cc2c(cc1OC)[C@@H](Cc1cc(OC)c(OC)c(OC)c1)[N+](C)(CCCOC(=O)CC/C=C/CCC(=O)OCCC[N+]1(C)CCc3cc(OC)c(OC)cc3[C@H]1Cc1cc(OC)c(OC)c(OC)c1)CC2` (some centres undefined), the Potency result is “inactive”.
Take `CCCOC(=O)c1ccccc1O`: the Potency result is “inactive”.
With `CC/C=C\C/C=C\C/C=C\CCCCCCCC(=O)O` the entry was “inactive”.
With `NC(=O)[C@H]1O[C@@H](O)[C@H](O)[C@@H](O)[C@@H]1O` the entry was “inactive”; with `CCCCCCCCCCCCOCCCN`, “inactive”.
For the molecule `CC(C)(C)c1ccc2c(S(=O)(=O)O)c(C(C)(C)C)ccc2c1`, the Potency entry was “inactive”.
With `COC(=O)CCC[N+](C)(C)C` the entry was “inactive”.
With `CNC(=O)OCc1cccc(COC(=O)NC)n1` the entry was “inactive”; with `O=C(NCCNCC(O)COc1ccc(O)cc1)N1CCOCC1` (centres undefined), “inactive”.
`OC[C@H]1O[C@@H]2O[C@H]3[C@H](O)[C@@H](O)[C@@H](O[C@H]4[C@H](O)[C@@H](O)[C@@H](O[C@H]5[C@H](O)[C@@H](O)[C@@H](O[C@H]6[C@H](O)[C@@H](O)[C@@H](O[C@H]7[C@H](O)[C@@H](O)[C@@H](O[C@H]1[C@H](O)[C@H]2O)O[C@@H]7CO)O[C@@H]6CO)O[C@@H]5CO)O[C@@H]4CO)O[C@@H]3CO`: the Potency result is “inactive”.
For `CCCCCCCCCCCCCCCCCCCCCC(=O)Nc1ccn([C@@H]2O[C@H](CO)[C@@H](O)[C@@H]2O)c(=O)n1` the value was “inactive”; for `CCCCCCCCCCCCCCCCCC[N+](C)(C)CCC[Si](OC)(OC)OC`, “inactive”; for `OB(O)O`, “inactive”.
For `CCOc1ccc(NC(=S)Nc2ccc(OCC)cc2)cc1` the value was “inactive”.
On to `CC(C)c1nc(N(C)S(C)(=O)=O)nc(-c2ccc(F)cc2)c1/C=C/C(O)CC(O)CC(=O)O` (centres undefined), for which the Potency result was “inactive”.
With `O=C(/C=C/c1cccc(F)c1)NC1CC1` the entry was “inactive”.
